# Experimental data taken from the supplement of paper PMC10849652.
# The full data set covers some 7,900 targets. This sample favours those with a hit. About 0.6% of all pairs of compound and target were hits. A number with no mark means an inactive call.
# What was measured:
# Assay in all cases: log2 fold change, soluble protein after heating vs DMSO (PISA); higher = thermal stabilisation; K562 cells, 10 uM, 30 min; active = over 0.2 and 3.5 SD of the protein, either way, in both replicates (recomputed)
# [1] = compound: CC[C@@H]1C(=O)N(C)c2cnc(Nc3ccc(C(=O)NC4CCN(C)CC4)cc3OC)nc2N1C1CCCC1
# In short: (§1)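 K562 cells at 2×10^6 cells/mL were exposed to 10 μM compound for 30 min, then aliquots were heated for 3 min across 48°C-58°C, pooled, and extracted in PBS containing 0.5% NP-40 at 4°C. The supernatant after 21,000xg for 90 min was taken as soluble protein and measured by TMTpro 16plex LC-MS/MS with channel sums equalised. Thermal stability is reported relative to control samples, with values from duplicates. Fold changes are given on a log2 scale.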
# [2] = compound: CC[C@@H]1C(=O)N(C)c2cnc(Nc3ccc(C(=O)N[C@H]4CC[C@H](N5CCN(CC6CC6)CC5)CC4)cc3OC)nc2N1C(C)C [volasertib]
# In short: as §1
# [3] = compound: CC[C@H](C)N1C=C(C2=C(C=C(C=C21)C3=CN=C(C=C3)N4CCNCC4)C(=O)NCC5=C(C=C(NC5=O)C)C)C
# In short: as §1
# [4] = compound: CC[C@H](C)[C@@H](C(=O)N[C@@H]([C@@H](C)O)C(=O)N[C@@H](CC(C)C)C(=O)[C@]1(CO1)C)NC(=O)[C@H]([C@@H](C)CC)N(C)C(=O)C [epoxomicin]
# In short: as §1
# [5] = compound: CCn1c(C(=O)N(C2CC2)C2CC2)cc2c3c(ncn3C)c(Nc3cc(C)n(C)n3)nc21
# In short: as §1
# [6] = compound: CCn1cc(-c2ccnc3[nH]c(-c4cccc(CN(C)C)c4)cc23)c(-c2ccc(NC(=O)N(C)C)cc2)n1
# In short: as §1
# [7] = compound: CN(C)CC(=O)Nc1ccc2[nH]c(=O)c3ccccc3c2c1
# In short: as §1
# [8] = compound: CN(CCOC1=CC=C(C=C1)C[C@H]2C(=O)NC(=O)S2)C3=CC=CC=N3 (racemic) [rosiglitazone]
# In short: as §1
# [9] = compound: CN1C2=C(C3=C1C(=O)N(N=C3)CC4=CC(=CC=C4)N)SC(=C2)S(=O)C
# In short: as §1
# [10] = compound: CN1CCC(CNc2ccc3ncc(-c4cccc(OC(F)(F)F)c4)n3n2)CC1
# In short: as §1
# [11] = compound: CN1CCN(CCOc2cc(OC3CCOCC3)c3c(Nc4c(Cl)ccc5c4OCO5)ncnc3c2)CC1 [saracatinib]
# In short: as §1
# [12] = compound: CN1CCN(c2nc(C3=C(c4c[nH]c5ccccc45)C(=O)NC3=O)c3ccccc3n2)CC1 [sotrastaurin]
# In short: as §1
# [13] = compound: CN1CC[C@H](c2c(O)cc(O)c3c(=O)cc(-c4ccccc4Cl)oc23)[C@H](O)C1 [alvocidib]
# In short: as §1
# [14] = compound: CN1CCc2c(c3ccccc3n2Cc2ccc(C(=O)NO)cc2)C1 [Tubastatin A]
# In short: as §1
# [15] = compound: CNC(=O)C1=CC=CC=C1NC2=NC(=NC=C2Cl)NC3=C(C=C(C=C3)N4CCOCC4)OC
# In short: as §1
# [16] = compound: CNC(=O)c1ccc(Nc2ncc(C(F)(F)F)c(NCc3nccnc3N(C)S(C)(=O)=O)n2)cc1 [defactinib]
# In short: as §1
# [17] = compound: CNCc1ccc(-c2[nH]c3cc(F)cc4c3c2CCNC4=O)cc1 [rucaparib]
# In short: as §1
# [18] = compound: CNc1nc(-c2ccc3c(N)n[nH]c3c2)cc(N2C[C@@H](C(=O)NC3CCCCC3)CC[C@H]2C)n1
# In short: as §1
# [19] = compound: COC(=O)N[C@@H](C)CNc1nccc(-c2cn(C(C)C)nc2-c2cc(Cl)cc(NS(C)(=O)=O)c2F)n1 [encorafenib]
# In short: as §1
# [20] = compound: COC(=O)[C@H](CCSC)NC(=O)C1=C(C=C(C=C1)NC[C@H](CS)N)C2=CC=CC=C2
# In short: as §1
# UniProt P60520, sequence (P60520 whole entry, looked up): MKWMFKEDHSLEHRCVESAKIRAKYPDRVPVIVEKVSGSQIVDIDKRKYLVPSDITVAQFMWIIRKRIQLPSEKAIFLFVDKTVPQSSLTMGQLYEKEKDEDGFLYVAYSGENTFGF
# UniProt Q6Y7W6, sequence (Q6Y7W6 whole entry, looked up): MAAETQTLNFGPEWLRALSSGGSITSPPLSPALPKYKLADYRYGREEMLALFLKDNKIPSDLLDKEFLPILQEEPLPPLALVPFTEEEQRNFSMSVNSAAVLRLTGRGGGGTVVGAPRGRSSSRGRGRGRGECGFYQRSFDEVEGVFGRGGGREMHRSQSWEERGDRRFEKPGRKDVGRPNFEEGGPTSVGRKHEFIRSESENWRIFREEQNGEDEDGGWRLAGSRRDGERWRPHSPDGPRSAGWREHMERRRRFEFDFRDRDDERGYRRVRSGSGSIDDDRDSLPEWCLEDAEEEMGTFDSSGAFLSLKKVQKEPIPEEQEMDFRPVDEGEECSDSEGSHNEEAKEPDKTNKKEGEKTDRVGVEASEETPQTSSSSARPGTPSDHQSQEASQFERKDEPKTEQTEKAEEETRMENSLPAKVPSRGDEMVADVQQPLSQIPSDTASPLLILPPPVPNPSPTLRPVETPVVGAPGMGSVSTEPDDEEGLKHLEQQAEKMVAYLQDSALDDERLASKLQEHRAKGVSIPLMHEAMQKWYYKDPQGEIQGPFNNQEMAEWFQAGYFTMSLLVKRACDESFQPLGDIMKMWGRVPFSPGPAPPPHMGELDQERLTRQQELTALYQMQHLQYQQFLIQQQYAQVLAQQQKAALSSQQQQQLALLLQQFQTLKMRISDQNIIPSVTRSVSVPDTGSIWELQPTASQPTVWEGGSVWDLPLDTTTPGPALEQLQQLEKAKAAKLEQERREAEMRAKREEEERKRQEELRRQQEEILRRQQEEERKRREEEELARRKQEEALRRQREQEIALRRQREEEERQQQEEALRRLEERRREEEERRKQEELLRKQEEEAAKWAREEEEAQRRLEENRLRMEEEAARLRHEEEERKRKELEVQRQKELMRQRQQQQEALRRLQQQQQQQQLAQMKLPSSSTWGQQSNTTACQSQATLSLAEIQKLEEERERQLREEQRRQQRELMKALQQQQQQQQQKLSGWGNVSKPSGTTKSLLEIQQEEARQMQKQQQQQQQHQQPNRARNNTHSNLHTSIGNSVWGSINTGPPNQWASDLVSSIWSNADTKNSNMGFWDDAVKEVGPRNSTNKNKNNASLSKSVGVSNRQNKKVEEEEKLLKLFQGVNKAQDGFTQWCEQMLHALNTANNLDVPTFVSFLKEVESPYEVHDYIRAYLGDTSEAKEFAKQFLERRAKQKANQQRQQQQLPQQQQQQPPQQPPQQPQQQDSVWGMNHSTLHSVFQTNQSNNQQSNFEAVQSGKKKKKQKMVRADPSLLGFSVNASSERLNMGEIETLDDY
# UniProt P05362, sequence (P05362 whole entry, looked up): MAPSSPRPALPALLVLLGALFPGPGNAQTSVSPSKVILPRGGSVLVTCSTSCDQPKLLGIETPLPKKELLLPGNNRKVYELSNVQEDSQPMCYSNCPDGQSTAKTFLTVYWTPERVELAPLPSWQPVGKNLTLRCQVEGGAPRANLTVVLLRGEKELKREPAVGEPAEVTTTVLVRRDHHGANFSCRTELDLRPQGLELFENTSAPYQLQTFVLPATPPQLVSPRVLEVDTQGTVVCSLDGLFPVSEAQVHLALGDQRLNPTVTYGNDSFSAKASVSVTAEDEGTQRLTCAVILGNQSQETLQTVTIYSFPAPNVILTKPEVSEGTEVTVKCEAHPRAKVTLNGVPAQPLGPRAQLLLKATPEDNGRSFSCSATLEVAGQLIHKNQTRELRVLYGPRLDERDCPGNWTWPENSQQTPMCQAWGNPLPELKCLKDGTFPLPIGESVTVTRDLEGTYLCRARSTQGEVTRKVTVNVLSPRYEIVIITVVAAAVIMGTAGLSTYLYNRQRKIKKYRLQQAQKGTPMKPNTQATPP
# UniProt P29083, sequence (P29083 whole entry, looked up): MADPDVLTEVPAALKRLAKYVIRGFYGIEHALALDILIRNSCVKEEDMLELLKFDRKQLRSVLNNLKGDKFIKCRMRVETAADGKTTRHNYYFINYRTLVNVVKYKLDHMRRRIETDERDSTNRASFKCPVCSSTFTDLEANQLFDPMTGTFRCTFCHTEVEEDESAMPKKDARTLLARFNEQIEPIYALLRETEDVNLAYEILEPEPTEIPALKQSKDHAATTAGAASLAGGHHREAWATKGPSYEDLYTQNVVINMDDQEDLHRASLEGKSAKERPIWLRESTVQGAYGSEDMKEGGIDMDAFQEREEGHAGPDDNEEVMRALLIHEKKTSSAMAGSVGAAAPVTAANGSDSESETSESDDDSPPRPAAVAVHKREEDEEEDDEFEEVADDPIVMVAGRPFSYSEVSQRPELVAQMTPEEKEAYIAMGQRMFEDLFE
# UniProt Q7Z4Q2, sequence (Q7Z4Q2 whole entry, looked up): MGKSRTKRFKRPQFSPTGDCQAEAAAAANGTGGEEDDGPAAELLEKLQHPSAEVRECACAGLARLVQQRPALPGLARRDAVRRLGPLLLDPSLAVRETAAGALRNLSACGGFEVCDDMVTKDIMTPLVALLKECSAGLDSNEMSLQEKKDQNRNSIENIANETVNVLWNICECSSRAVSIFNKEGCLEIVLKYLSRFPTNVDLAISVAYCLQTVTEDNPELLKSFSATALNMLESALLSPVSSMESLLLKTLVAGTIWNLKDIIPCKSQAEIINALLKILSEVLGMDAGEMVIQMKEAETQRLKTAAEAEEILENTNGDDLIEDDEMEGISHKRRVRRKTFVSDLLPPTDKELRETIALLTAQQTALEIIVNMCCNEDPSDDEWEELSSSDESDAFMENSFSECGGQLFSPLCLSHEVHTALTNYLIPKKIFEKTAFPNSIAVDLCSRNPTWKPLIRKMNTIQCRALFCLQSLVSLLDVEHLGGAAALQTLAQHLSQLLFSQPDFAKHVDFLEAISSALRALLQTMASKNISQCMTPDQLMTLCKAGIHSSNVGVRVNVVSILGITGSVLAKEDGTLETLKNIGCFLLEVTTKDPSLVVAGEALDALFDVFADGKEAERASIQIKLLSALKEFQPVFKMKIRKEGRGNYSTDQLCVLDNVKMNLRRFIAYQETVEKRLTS
# UniProt P09105, sequence (P09105 whole entry, looked up): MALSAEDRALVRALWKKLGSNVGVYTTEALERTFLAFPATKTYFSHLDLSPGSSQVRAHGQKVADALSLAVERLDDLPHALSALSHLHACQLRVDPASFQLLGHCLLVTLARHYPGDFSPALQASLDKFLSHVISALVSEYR
# UniProt Q8NCW6, sequence (Q8NCW6 whole entry, looked up): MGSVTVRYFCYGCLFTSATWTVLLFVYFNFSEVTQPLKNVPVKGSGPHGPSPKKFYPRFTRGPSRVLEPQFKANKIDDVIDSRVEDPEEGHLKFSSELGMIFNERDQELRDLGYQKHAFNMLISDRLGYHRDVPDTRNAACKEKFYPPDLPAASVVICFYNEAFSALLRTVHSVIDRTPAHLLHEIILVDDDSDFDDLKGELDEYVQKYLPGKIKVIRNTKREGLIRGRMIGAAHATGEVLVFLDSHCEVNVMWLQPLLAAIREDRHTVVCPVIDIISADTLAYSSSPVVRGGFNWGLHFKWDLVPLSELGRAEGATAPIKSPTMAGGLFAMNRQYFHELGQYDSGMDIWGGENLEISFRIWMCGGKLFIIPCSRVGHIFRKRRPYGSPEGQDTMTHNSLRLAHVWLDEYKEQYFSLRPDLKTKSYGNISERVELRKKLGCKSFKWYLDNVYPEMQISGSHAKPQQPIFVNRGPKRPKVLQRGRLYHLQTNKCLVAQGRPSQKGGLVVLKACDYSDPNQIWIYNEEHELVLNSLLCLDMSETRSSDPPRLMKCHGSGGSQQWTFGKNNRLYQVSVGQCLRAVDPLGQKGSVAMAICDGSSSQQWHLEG
# UniProt Q92947, sequence (Q92947 whole entry, looked up): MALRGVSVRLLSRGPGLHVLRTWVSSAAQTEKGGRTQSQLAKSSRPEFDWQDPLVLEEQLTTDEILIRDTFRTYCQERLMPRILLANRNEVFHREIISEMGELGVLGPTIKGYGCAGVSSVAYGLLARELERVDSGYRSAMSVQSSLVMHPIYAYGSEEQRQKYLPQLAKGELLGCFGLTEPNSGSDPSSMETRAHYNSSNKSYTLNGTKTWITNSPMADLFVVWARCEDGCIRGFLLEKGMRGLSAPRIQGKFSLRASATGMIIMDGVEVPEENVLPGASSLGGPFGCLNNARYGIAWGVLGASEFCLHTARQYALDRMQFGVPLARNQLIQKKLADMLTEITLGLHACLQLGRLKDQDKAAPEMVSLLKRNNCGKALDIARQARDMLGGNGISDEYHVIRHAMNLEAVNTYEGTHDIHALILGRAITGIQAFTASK
# UniProt P00367, sequence (P00367 whole entry, looked up): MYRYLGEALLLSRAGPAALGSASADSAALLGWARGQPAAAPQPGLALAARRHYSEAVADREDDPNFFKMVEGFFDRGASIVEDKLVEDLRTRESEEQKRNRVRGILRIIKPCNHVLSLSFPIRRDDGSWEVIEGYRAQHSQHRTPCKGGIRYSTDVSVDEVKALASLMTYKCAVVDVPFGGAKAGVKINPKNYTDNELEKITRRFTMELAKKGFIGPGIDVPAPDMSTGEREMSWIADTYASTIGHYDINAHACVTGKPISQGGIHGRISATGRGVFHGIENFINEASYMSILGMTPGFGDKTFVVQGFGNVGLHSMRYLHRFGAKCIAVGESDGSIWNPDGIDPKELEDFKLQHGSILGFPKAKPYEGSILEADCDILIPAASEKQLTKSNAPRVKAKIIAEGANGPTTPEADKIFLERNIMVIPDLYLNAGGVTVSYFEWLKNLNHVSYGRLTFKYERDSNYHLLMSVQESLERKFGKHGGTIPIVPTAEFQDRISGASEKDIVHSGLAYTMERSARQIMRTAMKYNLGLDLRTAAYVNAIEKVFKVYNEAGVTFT
# UniProt Q96HJ9, sequence (Q96HJ9 whole entry, looked up): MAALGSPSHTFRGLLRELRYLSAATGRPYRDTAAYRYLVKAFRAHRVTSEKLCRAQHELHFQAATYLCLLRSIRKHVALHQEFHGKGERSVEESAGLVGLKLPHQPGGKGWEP
Target,log2 fold change [1],log2 fold change [2],log2 fold change [3],log2 fold change [4],log2 fold change [5],log2 fold change [6],log2 fold change [7],log2 fold change [8],log2 fold change [9],log2 fold change [10],log2 fold change [11],log2 fold change [12],log2 fold change [13],log2 fold change [14],log2 fold change [15],log2 fold change [16],log2 fold change [17],log2 fold change [18],log2 fold change [19],log2 fold change [20]
GABARAPL1 isoform 2 (UniProt Q9H0R8),-0.303 (active),-0.186,0.035,-0.029,-0.037,0.007,0.034,0.03,-0.135,-0.187,-0.057,0,-0.019,0.08,0.023,-0.011,-0.079,-0.006,-0.004,-0.058
HHEX (UniProt Q03014),0.027,0.07,0.053,0.164,0.019,0.05,0.234,-0.029,0.117,-0.023,0.095,-0.068,-0.146,0.126,0.035,-0.173,0.04,-0.011,-0.061,0.651
GCDH (UniProt Q92947),-0.029,0.039,-0.003,0.024,-0.021,-0.051,0.008,0.013,-0.048,0.072,0.035,0.07,0,0.004,-0.054,-0.012,0.045,0.009,-0.047,0.008
GMEB1 (UniProt Q9Y692),-0.071,-0.281 (active),0.039,0.059,-0.056,-0.05,-0.045,0.096,-0.07,-0.014,-0.055,-0.06,-0.123,-0.022,0.028,-0.06,-0.047,-0.051,0.043,-0.003
GMEB2 (UniProt Q9UKD1),0.05,-0.282 (active),0.062,0.156,-0.059,-0.048,0.018,0.145,-0.03,-0.075,0.018,-0.019,-0.197,0.051,-0.065,-0.156,0.275 (active),-0.023,-0.007,0.008
GGT7 (UniProt Q9UJ14),0.029,-0.063,-0.069,0.079,-0.013,-0.124,0.081,0.005,0.02,0.023,0.066,0.051,-0.049,0.053,-0.042,-0.027,-0.038,-0.091,0,-0.011
GBF1 (UniProt Q92538),-0.086,-0.474 (active),0.059,-0.007,-0.07,-0.013,0.069,0.081,0.081,-0.212,-0.055,-0.103,-0.023,0.034,-0.024,-0.031,0.044,0.059,0.104,-0.015
GALNT1 (UniProt Q10472),-0.06,-0.218 (active),-0.011,-0.068,-0.005,-0.041,-0.011,0.003,-0.074,0.106,-0.026,0.03,-0.005,0.064,0.039,-0.046,0.008,-0.047,-0.037,-0.005
ICAM1 (UniProt P05362),0.155,0.078,-0.028,0.008,-0.02,0.012,-0.039,-0.002,-0.073,0.223 (active),0.035,0.07,-0.004,-0.03,-0.073,-0.026,0.049,0.099,-0.004,0.043
FEN1 (UniProt P39748),-0.073,-0.037,0.086,0.109,-0.13,-0.174,0.155,0.17,-0.057,-0.283,-0.087,-0.028,-0.099,0.116,-0.092,-0.139,-0.128,0.183,0.054,-0.087
FKBP7 (UniProt Q9Y680),0.035,0.021,0.015,-0.04,0.003,0.026,-0.042,-0.054,-0.001,0.191,0.073,0.056,0,-0.026,0.008,-0.032,0.01,0.031,0.044,0.036
IDI1 isoform 2 (UniProt Q13907),0.055,0.127,-0.05,-0.079,-0.008,-0.081,-0.065,-0.01,-0.004,-0.005,0.01,0.065,-0.017,-0.174,-0.002,-0.006,-0.124,0.002,-0.001,0.044
FBL (UniProt P22087),0.283,0.151,-0.034,-0.396,-0.106,0.184,-0.143,-0.144,0.359,0.34,0.11,-0.016,0.262,-0.022,-0.012,0.375,0.511,0.002,0.096,0.023
GLUD1 (UniProt P00367),0.146,0.25,0.034,0.024,0.126,-0.054,0,-0.007,-0.128,0.102,0.161,0.14,-0.002,-0.04,0.096,0.041,-0.099,0.089,-0.056,0.002
HBQ1 (UniProt P09105),0.01,-0.014,-0.005,0.375 (active),0.069,-0.064,0.047,0.021,-0.145,0.063,-0.029,0.007,-0.034,-0.011,-0.013,-0.009,-0.027,0.008,-0.007,0.028
GTF2E1 (UniProt P29083),-0.267,-0.567 (active),0.096,-0.015,-0.062,0.023,0.072,0.033,-0.034,-0.084,-0.026,-0.11,-0.148,0.064,0,-0.272,-0.126,-0.047,0.199,-0.099
GABARAPL2 (UniProt P60520),-0.29 (active),-0.182,0.041,0.027,0.007,-0.049,-0.017,0.099,-0.07,-0.099,0.021,0.047,-0.008,0.045,0.011,-0.019,-0.111,-0.013,-0.02,-0.009
GIGYF2 (UniProt Q6Y7W6),-0.093,-0.52 (active),0.02,0,-0.046,-0.039,0.032,0.069,0.021,-0.221 (active),-0.097,-0.111,-0.118,0.023,0.005,-0.04,0.065,0.016,-0.018,-0.022
FUBP3 (UniProt Q96I24),0.061,-0.251 (active),0.045,0.021,0.025,0.064,-0.028,0.016,0.02,0.059,0.012,0.05,0.129,-0.092,-0.039,0.184,0.167,-0.049,-0.003,-0.032
HOOK3 (UniProt Q86VS8),-0.151,-0.395 (active),0.034,0.004,0.006,-0.017,0.005,0.09,0.031,-0.358 (active),-0.016,-0.166,0.003,-0.019,0.013,-0.005,-0.063,-0.008,0.022,-0.007
GSK3A (UniProt P49840),-0.067,0.002,0.002,0,0.025,-0.101,-0.008,0.017,-0.066,0.033,-0.007,0.337 (active),0.257,-0.007,-0.009,0.18,0.22,-0.041,0.005,-0.051
HEATR3 (UniProt Q7Z4Q2),-0.308,-0.36 (active),0.033,0.039,-0.051,0.276,0.058,0.059,0.007,-0.34,-0.045,-0.167,-0.128,0.109,-0.054,-0.048,0.081,-0.006,-0.028,-0.006
FRA10AC1 isoform 3 (UniProt Q70Z53),-0.086,-0.613 (active),-0.034,0.041,-0.058,0.025,-0.013,0.115,0.093,0.057,0.125,0.133,0.132,-0.023,-0.01,0,-0.035,-0.196,-0.103,-0.067
GALNT11 (UniProt Q8NCW6),0.057,-0.223 (active),0.014,-0.002,-0.038,0.015,-0.079,0.176,0.013,-0.009,-0.025,-0.024,0,0.028,0.033,-0.187,-0.047,0.01,-0.064,-0.055
HBA1 (UniProt P69905),0.049,-0.059,-0.038,0.316,0.078,-0.076,0.012,0.022,-0.044,0.153,-0.017,0.036,-0.02,0.035,-0.01,-0.014,-0.036,0.011,-0.043,-0.034
FMC1 (UniProt Q96HJ9),0.04,0.102,-0.039,0.059,-0.102,0.046,-0.057,0.044,-0.01,-0.02,0.139,0.09,0.026,0.034,0.113,-0.056,-0.023,-0.071,-0.105,0.051
